Data on 25 molecules can be found in PMC9911399, “Two distinct binding modes provide the RNA-binding protein RbFox with extraordinary sequence specificity”.

T1: RBFOX1 RRM (Homo sapiens, UniProt Q9NWB1 109-208)
T1 sequence: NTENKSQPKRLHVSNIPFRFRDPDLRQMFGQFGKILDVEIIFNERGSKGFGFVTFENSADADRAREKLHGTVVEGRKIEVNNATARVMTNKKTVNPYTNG

B1: AGCUCAC (DNA:RNA)
RNA: GGGAGACCGGAAUUCAGAUUGUCCAGCUCACUUAAAUCCCGUCGUAGCCACCA
DNA 1: CAATCTGAATTCCGGTCTCCC
DNA 2: TGGTGGCTACGACGGGATT
B2: ACUGACU (DNA:RNA)
RNA: B1 RNA with G26C, C27U, U28G, C29A, A30C, C31U
DNA 1: CAATCTGAATTCCGGTCTCCC
DNA 2: TGGTGGCTACGACGGGATT
B3: UAAAUCG (DNA:RNA)
RNA: GGGAGACCGGAAUUCAGAUUGUCCUAAAUCGUUAAAUCCCGUCGUAGCCACCA
DNA 1: CAATCTGAATTCCGGTCTCCC
DNA 2: TGGTGGCTACGACGGGATT
B4: GAAAAGU (DNA:RNA)
RNA: B3 RNA with U25G, U29A, C30G, G31U
DNA 1: CAATCTGAATTCCGGTCTCCC
DNA 2: TGGTGGCTACGACGGGATT
B5: AGAAACC (DNA:RNA)
RNA: B1 RNA with C27A, U28A, C29A, A30C
DNA 1: CAATCTGAATTCCGGTCTCCC
DNA 2: TGGTGGCTACGACGGGATT
B6: CUCAAUG (DNA:RNA)
RNA: B3 RNA with U25C, A26U, A27C, U29A, C30U
DNA 1: CAATCTGAATTCCGGTCTCCC
DNA 2: TGGTGGCTACGACGGGATT
B7: CGCGAUA (DNA:RNA)
RNA: B1 RNA with A25C, U28G, C29A, A30U, C31A
DNA 1: CAATCTGAATTCCGGTCTCCC
DNA 2: TGGTGGCTACGACGGGATT
B8: ACCAGGG (DNA:RNA)
RNA: B1 RNA with G26C, U28A, C29G, A30G, C31G
DNA 1: CAATCTGAATTCCGGTCTCCC
DNA 2: TGGTGGCTACGACGGGATT
B9: GUCCCCC (DNA:RNA)
RNA: B1 RNA with A25G, G26U, U28C, A30C
DNA 1: CAATCTGAATTCCGGTCTCCC
DNA 2: TGGTGGCTACGACGGGATT
B10: ACUCCAA (DNA:RNA)
RNA: B1 RNA with G26C, C27U, U28C, C31A
DNA 1: CAATCTGAATTCCGGTCTCCC
DNA 2: TGGTGGCTACGACGGGATT
B11: ACCAGAU (DNA:RNA)
RNA: B1 RNA with G26C, U28A, C29G, C31U
DNA 1: CAATCTGAATTCCGGTCTCCC
DNA 2: TGGTGGCTACGACGGGATT
B12: AAGCGUC (DNA:RNA)
RNA: B1 RNA with G26A, C27G, U28C, C29G, A30U
DNA 1: CAATCTGAATTCCGGTCTCCC
DNA 2: TGGTGGCTACGACGGGATT
B13: CAUGGGA (DNA:RNA)
RNA: B3 RNA with U25C, A27U, A28G, U29G, C30G, G31A
DNA 1: CAATCTGAATTCCGGTCTCCC
DNA 2: TGGTGGCTACGACGGGATT
B14: UUGGUCC (DNA:RNA)
RNA: B3 RNA with A26U, A27G, A28G, G31C
DNA 1: CAATCTGAATTCCGGTCTCCC
DNA 2: TGGTGGCTACGACGGGATT
B15: UUGGUUG (DNA:RNA)
RNA: B3 RNA with A26U, A27G, A28G, C30U
DNA 1: CAATCTGAATTCCGGTCTCCC
DNA 2: TGGTGGCTACGACGGGATT
B16: UCCUUGG (DNA:RNA)
RNA: B3 RNA with A26C, A27C, A28U, C30G
DNA 1: CAATCTGAATTCCGGTCTCCC
DNA 2: TGGTGGCTACGACGGGATT
B17: GUCGGCC (DNA:RNA)
RNA: B1 RNA with A25G, G26U, U28G, C29G, A30C
DNA 1: CAATCTGAATTCCGGTCTCCC
DNA 2: TGGTGGCTACGACGGGATT
B18: GGCGGCC (DNA:RNA)
RNA: B1 RNA with A25G, U28G, C29G, A30C
DNA 1: CAATCTGAATTCCGGTCTCCC
DNA 2: TGGTGGCTACGACGGGATT
B19: UUGUUGG (DNA:RNA)
RNA: B3 RNA with A26U, A27G, A28U, C30G
DNA 1: CAATCTGAATTCCGGTCTCCC
DNA 2: TGGTGGCTACGACGGGATT
B20: UUGUCCG (DNA:RNA)
RNA: B3 RNA with A26U, A27G, A28U, U29C
DNA 1: CAATCTGAATTCCGGTCTCCC
DNA 2: TGGTGGCTACGACGGGATT
B21: GGCCUUG (DNA:RNA)
RNA: B1 RNA with A25G, U28C, C29U, A30U, C31G
DNA 1: CAATCTGAATTCCGGTCTCCC
DNA 2: TGGTGGCTACGACGGGATT
B22: UUGGUCG (DNA:RNA)
RNA: B3 RNA with A26U, A27G, A28G
DNA 1: CAATCTGAATTCCGGTCTCCC
DNA 2: TGGTGGCTACGACGGGATT
B23: GUCCUUG (DNA:RNA)
RNA: B3 RNA with U25G, A26U, A27C, A28C, C30U
DNA 1: CAATCTGAATTCCGGTCTCCC
DNA 2: TGGTGGCTACGACGGGATT
B24: GUGGUCC (DNA:RNA)
RNA: B3 RNA with U25G, A26U, A27G, A28G, G31C
DNA 1: CAATCTGAATTCCGGTCTCCC
DNA 2: TGGTGGCTACGACGGGATT
B25: UUGUUCG (DNA:RNA)
RNA: B3 RNA with A26U, A27G, A28U
DNA 1: CAATCTGAATTCCGGTCTCCC
DNA 2: TGGTGGCTACGACGGGATT

Positions count from the first letter of the chain named. The full ranking holds about 16,000 sequences; the median of “ka relative to ugcaugu” is about 0.0091, and the highest 2% start at about 0.032. Only a selection was taken, and the highest values are over-represented in it overall.

The assay has as its target T1, RBFOX1 RRM. Briefly: EMSA; HiTS-Eq, 1 nM pool, 10 min; buffer printed only for the single-RNA assays: 10 mM Tris pH 7.5, 150 mM NaCl, 3.4 mM EDTA, 0.001% NP-40, 30 C. The note with it: tags: His6 N-terminal (pET28a); label: 5' 32P. In a few lines: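 Relative association constants, normalised to the cognate motif, were derived by comparing read counts of each RNA species with those of the control reaction. The RNA sequenced was the free fraction, separated by 8% native PAGE after a 10 min equilibration in 50 µL of 1 nM 5′-radiolabelled RNA (7 randomized nucleotides) with increasing concentrations of purified wild-type or mutant RbFox RRM.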
As to B1, the binding signal is 0.00457 KA relative to UGCAUGU.

Consider B2, for which the binding signal is 0.00677 KA relative to UGCAUGU.

As for B3, the binding signal is 0.00678 KA relative to UGCAUGU.

For B4, the binding signal was 0.00662 KA relative to UGCAUGU.

For B5, the binding signal was 0.00391 KA relative to UGCAUGU.

Consider B6, for which the binding signal was 0.00378 KA relative to UGCAUGU.

Regarding B7, the binding signal was 0.00807 KA relative to UGCAUGU.

With B8, the binding signal is 0.00782 KA relative to UGCAUGU.

B9: the binding signal is 0.0163 KA relative to UGCAUGU.

As to B10, the binding signal was 0.000959 KA relative to UGCAUGU.

As for B11, the binding signal was 0.00102 KA relative to UGCAUGU.

As to B12, the binding signal was 0.00965 KA relative to UGCAUGU.

As for B13, the binding signal was 0.00261 KA relative to UGCAUGU.

Regarding B14, the binding signal was 0.0262 KA relative to UGCAUGU.

As to B15, the binding signal was 0.0398 KA relative to UGCAUGU.

For B16, the binding signal was 0.0132 KA relative to UGCAUGU.

For the molecule B17, the binding signal was 0.0169 KA relative to UGCAUGU.

With B18, the binding signal was 0.0183 KA relative to UGCAUGU.

For the molecule B19, the binding signal is 0.0248 KA relative to UGCAUGU.

As for B20, the binding signal is 0.0163 KA relative to UGCAUGU.

As to B21, the binding signal was 0.0328 KA relative to UGCAUGU.

In the case of B22, the binding signal is 0.0376 KA relative to UGCAUGU.

As for B23, the binding signal is 0.0114 KA relative to UGCAUGU.

On to B24, for which the binding signal is 0.0226 KA relative to UGCAUGU.

On to B25, for which the binding signal was 0.0364 KA relative to UGCAUGU.
